# The list is not random: actives were taken first. Their share in the collection is about 4.2%.
# Sfp PPTase inh = qHTS Assay for Inhibitors of Bacillus subtilis Sfp phosphopantetheinyl transferase (PPTase); 3.5% of 310,000 active; Biochemical Sfp PPTase activity, qHTS; 4'-phosphopantetheinyl transferase ffp (Bacillus subtilis), Q9F4F7; Potency, µM, usual class: inhibitors;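 further: the enzyme is Sfp with the accession as filed and its product quenches rhodamine fluorescence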
#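 Reaction rates are the 30-min fluorescence difference (ex 525, em 598 nm) in wells containing 15 nM Sfp, 5 uM rhodamine-CoA and 12.5 uM BHQ-2-YbbR at pH 7.6 with 10 mM MgCl2.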
# TCR act = Activators of T cell receptors: qHTS campaign; primary human leukocytes, anti-CD3, IL-2 HTRF, 48 h; Potency, µM (doses to about 9.22 µM), actives largely listed as activators; 330,000 tested, under 10 active; AID 504894, 2011
#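 HTRF read-out of IL-2 secretion: europium cryptate donor excited at 320nm, d2 acceptor emission at 665nm. Cells were primary human leukocytes incubated 48 hr with compounds and a-CD3 beads, supplying TCR signal only.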
# uPA surface inh = qHTS for Inhibitors of Cell Surface uPA Generation; cell surface uPA generation assay, qHTS; Potency, µM (doses to about 38.3 µM), usual class: inhibitors; 0.31% of 330,000 active; active means well fitted inhibition curve with a large enough effect; inconclusive means small, poorly fitted or top-dose-only effect; inactive means no such curve, though single readings can be large or run the other way; tested in mouse RAW 264.7 cells; further: nearly all actives have a fitted effect of over 55% in size
# ClpP mod = qHTS Assay for Activators of ClpP | 1.9% of 340,000 active | purified B. subtilis ClpP, FRET peptide cleavage, 20 min | Potency, µM (series often up to 57.5 µM) | ATP-dependent Clp protease proteolytic subunit (Bacillus subtilis (strain 168)), P80244; active means well fitted falling curve with a large enough effect; inconclusive means small, poorly fitted or top-dose-only effect; inactive means no such curve, though single readings can be large or run the other way; further: the source files actives as falling curves though it sought activators and does not explain the sign; nearly all actives have a fitted effect of over 65% in size
# Target sequence (P80244 whole entry, looked up): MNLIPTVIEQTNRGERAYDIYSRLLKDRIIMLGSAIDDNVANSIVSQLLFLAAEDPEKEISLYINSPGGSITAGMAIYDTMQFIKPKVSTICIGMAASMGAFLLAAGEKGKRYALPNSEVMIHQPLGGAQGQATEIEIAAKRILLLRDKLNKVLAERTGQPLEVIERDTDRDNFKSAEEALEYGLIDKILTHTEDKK
#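 ClpP 10 microg/mL final, pH 8 Tris/KCl buffer with BSA, glycerol, Tween-20; compound pinned in; FRET-FV substrate; RT 20 min; Ex320/Em430; ΔFRET vs ADEP 5.8 microM, DMSO, no enzyme.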
# Numbers stand for hits; - = inactive; ? = inconclusive; . = not tested or not shown; ! = not active in a repeat. Unless noted, the call rests on the fitted dose curve; in most records, active means well fitted curve in the direction sought with a large enough effect; inconclusive means small, poorly fitted or top-dose-only effect, or another doubt; inactive means no such curve, though single readings can be large; an effect the other way counts as inactive or inconclusive.
SMILES,Sfp PPTase inh,TCR act,uPA surface inh,ClpP mod
C/C(Cc1ccccc1)=N\NC(=O)c1ccccn1,50µM,-,-,-
CN1CCN(c2ccnc(-c3ccoc3)n2)CC1,79µM,.,.,.
CCN1CCN(c2c(/C=C3\SC(=S)N(Cc4ccco4)C3=O)c(C)c(C#N)c(=O)n2C)CC1,25.1µM,-,-,.
CC(NC(=O)C1=CC=CN2CCS(=O)(=O)N=C12)c1ccc(Cl)c(Cl)c1 (configuration not stated),.,-,-,.
N#Cc1cc2c(=O)n3ccccc3nc2n(-c2nnc(SCc3ccccc3Cl)s2)c1=O,.,.,.,-
NNC(=O)Cn1c(-c2ccccn2)nc2ccccc21,-,-,-,-
Cc1ccc(C(=O)Sc2cccccc2=O)cc1,50µM,-,-,.
Cc1cccc(C)c1NC(=O)CN(C)C(=O)c1ccccc1OCc1ccc(F)cc1,.,-,-,-
Cc1ccc(-c2nc3c(c(=O)[nH]c(=O)n3Cc3ccccc3)n2C)o1,10µM,-,-,-
CCn1c(=O)n(CC)c2cc(N3CCCC3)c(NC(=O)c3cccc(Cl)c3)cc21,-,-,-,-
N#CC1=C(S)N(c2ccccc2)C(c2cccs2)NC1=O (configuration not stated),10µM,-,-,-
CSc1nccn1C(=O)c1ccccc1[N+](=O)[O-],39.8µM,-,-,-
Cc1c(NC(=O)COc2c(F)c(F)c(F)c(F)c2F)c(=O)n(-c2ccccc2)n1C,-,-,-,.
CCc1c(C)sc(NC(=O)Cn2nc(C(F)(F)F)c3c2CCCC3)c1C#N,40µM,-,-,-
O=C(O)c1ccccc1SC1CC(=O)N(c2cccc3ccccc23)C1=O (configuration not stated),16µM,-,-,.
O=C(NC1CCCCCC1)C1CCN(C(=O)N2CCOc3ccccc32)CC1,.,.,.,-
Cc1c(/C=C(\C#N)C(=O)Nc2cccc(Cl)c2)c2ccccc2n1Cc1ccccc1Cl,.,.,.,-
CN(C)c1ccc(-c2nnc(-c3cccs3)o2)cc1,-,-,-,-
Cc1ccc(N2C(S)=C(C#N)C(=O)NC2c2cccs2)cc1 (configuration not stated),35µM,-,?,-
O=C1C2ON(c3ccccc3)C(c3ccccc3F)C2C(=O)N1c1ccccc1 (configuration not stated),-,-,-,-
Cc1cc(C)c2cc(CN(Cc3nnnn3C3CCCCC3)CC3CCCO3)c(=O)[nH]c2c1 (configuration not stated),-,-,-,-
Cn1cnnc1Sc1ccc(/C=C/C(=O)c2ccc(O)cc2)cc1[N+](=O)[O-],-,-,8.9µM,-
Nc1nc(SCC(=O)NCCCN2CCOCC2)nc2sc3c(c12)CCC3,28µM,-,-,-
O=C(Nc1nc(-c2ccccn2)cs1)c1cccc(S(=O)(=O)N2CCOCC2)c1,.,-,10µM,-
Cc1cccc(OC(=O)c2cc(-c3ccc4c(c3)OCCO4)on2)c1,.,.,.,25µM
SMILES,Sfp PPTase inh,TCR act,uPA surface inh,ClpP mod
CCN(CC)CCNC(=O)c1ccc(NC(=O)c2cn(-c3ccc(F)cc3)nc2-c2cccc(OC)c2)cc1,50µM,-,-,.
Cn1c(=O)[nH]c(=O)c2c1nc(SCC(=O)O)n2CCc1ccccc1,44.7µM,-,-,-
Cc1ccc(NC(=O)CNC(=O)CN2C(=O)c3ccccc3C2=O)cc1,.,.,.,-
CCC1=NN2C(=N)/C(=C/c3cc(C)n(Cc4ccccc4)c3C)C(=O)N=C2S1,-,-,-,25µM
CCc1c(O)nc(SC2CC(=O)N(c3ccccc3)C2=O)[nH]c1=O (configuration not stated),?,-,-,-
Cc1ccc(SC(CC(=O)c2ccc(C)cc2)C(=O)O)cc1 (configuration not stated),11.2µM,-,-,-
COc1ccc2oc(C(=O)OC(C)C(=O)NC3(C#N)CCCCC3)c(C)c2c1 (configuration not stated),.,-,-,25µM
Cn1nnc(NC(=S)NC(=O)c2cccc3c(Cl)cccc23)n1,-,-,-,-
CO/N=C/c1ccc(Sc2ccccc2)c([N+](=O)[O-])c1,-,-,-,-
O=C(NC1CCC(O)CC1)c1ccc(-c2ccc(Cl)cc2)o1 (configuration not stated),.,-,-,25.1µM
Cc1ccc2[nH]c(=O)c(CN(CCc3ccccc3)C(c3nnnn3Cc3ccco3)C(C)C)cc2c1 (configuration not stated),18µM,-,-,.
O=C(NC1(Cc2ccccc2)CCN(CCCc2ccccc2)C1=O)c1ccccc1 (configuration not stated),.,-,?,-
CCOC(=O)c1ccc(C(=S)N2CCCC2)cc1,40µM,-,-,.
CCN(CC)CCCn1c(=S)[nH]c2ncccc2c1=O,?,-,-,32µM
O=C(NCC(c1ccco1)N1CCN(c2ccccc2F)CC1)c1ccc2c(c1)OCO2 (configuration not stated),.,-,?,-
C[C@@H]1CN([C@H](C)CO)C(=O)c2cc(NS(=O)(=O)c3cn(C)cn3)ccc2O[C@H]1CN(C)C(=O)Nc1ccccc1,.,-,-,-
COc1ccccc1C1NC(c2ccc3c(c2)OCO3)=CC(c2cc(Br)ccc2O)N1 (configuration not stated),.,.,.,-
O=C(C[n+]1csc2ccccc21)c1ccc(O)c(O)c1,.,.,.,-
CCOC(=O)c1ccc(-n2c(N)c(C(=O)NCc3ccco3)sc2=S)cc1,35µM,-,.,-
COc1ccc(C(=O)CSc2nnc(-c3cc4ccccc4cc3O)n2Cc2ccco2)cc1,-,-,.,-
O=C(CCS(=O)(=O)c1cccc2nonc12)NCc1ccc(Cl)cc1,-,-,-,-
COc1ccc(-c2csc(C3=C(O)CN(CCCN4CCCC4=O)C3=N)n2)cc1OC,-,-,-,-
O=C(NCC(c1ccco1)N1CCc2ccccc2C1)c1ccc(Br)cc1 (configuration not stated),.,-,-,25µM
CC1(C)CC(=O)c2cc(C(=O)Nc3cccc4ccccc34)c(=O)[nH]c2C1,.,.,.,-
N#C/C(=C\Nc1ccc2cn[nH]c2c1)c1nc(-c2ccccc2)cs1,56.2µM,-,-,?
SMILES,Sfp PPTase inh,TCR act,uPA surface inh,ClpP mod
CCOc1ccc2nc(NC(=O)c3nc(SC(C)C)ncc3Cl)sc2c1,.,.,.,-
COc1ccccc1C(=O)NCc1nc2cccnc2n1Cc1ccc(F)cc1,.,.,.,-
Cc1ccc(-c2nn(-c3cccc(F)c3)cc2CN2CCN(c3ccccn3)CC2)o1,40µM,-,-,-
CCn1c(O)c(C=NC2CCCC2)sc1=S,-,-,-,-
CC(C)Cn1c(N)c(C(=O)NCC2CCCO2)c2nc3ccccc3nc21 (configuration not stated),-,-,-,28µM
CCCCC1=CC2=C(c3ccco3)C(=O)C(C)(OC(=O)c3ccc(OC)cc3)C(=O)C2=CN1Cc1ccc(OC)cc1 (configuration not stated),71µM!,.,.,.
CCN(CC)C(=O)c1sc(NC(=O)c2ccoc2C)c(C(=O)OC)c1C,32µM,-,-,-
COc1ccccc1NC(=O)c1ccc2c(c1)C(=O)N(Cc1ccco1)C2=O,-,-,?,-
Cc1ccccc1Cn1c(=O)n(CCCCC(=O)NCc2ccccc2Cl)c(=O)c2ccccc21,.,.,.,-
COCCn1c(=S)[nH]c2cc(C(=O)NCCc3ccccc3)ccc2c1=O,-,-,-,.
CCOc1ccc(NC(=O)Cn2nc3c(cc2=O)CC(C)CC3)cc1 (configuration not stated),.,.,.,-

# Screens: PubChem BioAssay, National Center for Advancing Translational Sciences (NCATS)
